This note sets out measurements from the supplement of paper PMC10849652.

About 7,900 targets were measured; listed, in parts, are those with a hit and a random draw of the rest. About 0.6% of all pairs of compound and target were hits. A number with no mark means an inactive call.

UniProt P52789, sequence (P52789 whole entry, looked up): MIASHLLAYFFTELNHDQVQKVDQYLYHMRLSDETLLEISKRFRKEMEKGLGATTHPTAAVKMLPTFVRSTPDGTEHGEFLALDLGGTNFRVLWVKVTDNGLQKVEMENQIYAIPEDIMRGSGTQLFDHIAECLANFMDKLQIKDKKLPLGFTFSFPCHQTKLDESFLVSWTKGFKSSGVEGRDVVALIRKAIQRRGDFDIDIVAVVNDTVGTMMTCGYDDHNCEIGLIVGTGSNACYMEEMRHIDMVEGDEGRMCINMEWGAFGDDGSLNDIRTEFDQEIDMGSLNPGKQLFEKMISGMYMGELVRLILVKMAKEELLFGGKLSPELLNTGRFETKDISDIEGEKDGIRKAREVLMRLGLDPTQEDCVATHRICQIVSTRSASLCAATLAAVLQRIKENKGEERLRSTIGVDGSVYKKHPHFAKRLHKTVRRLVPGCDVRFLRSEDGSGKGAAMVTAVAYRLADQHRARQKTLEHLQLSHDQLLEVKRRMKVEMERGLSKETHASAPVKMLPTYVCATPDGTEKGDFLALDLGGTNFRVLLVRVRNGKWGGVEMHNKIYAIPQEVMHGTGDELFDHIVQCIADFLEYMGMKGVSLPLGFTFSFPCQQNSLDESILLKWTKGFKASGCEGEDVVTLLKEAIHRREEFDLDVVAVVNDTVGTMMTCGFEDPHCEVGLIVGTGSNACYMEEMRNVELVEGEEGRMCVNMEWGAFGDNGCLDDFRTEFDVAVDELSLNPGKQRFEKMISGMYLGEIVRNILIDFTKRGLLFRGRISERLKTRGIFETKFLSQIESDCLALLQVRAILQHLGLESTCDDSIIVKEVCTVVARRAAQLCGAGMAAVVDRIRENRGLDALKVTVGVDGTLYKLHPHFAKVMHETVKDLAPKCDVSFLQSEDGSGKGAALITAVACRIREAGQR
UniProt P15104, sequence (P15104 whole entry, looked up): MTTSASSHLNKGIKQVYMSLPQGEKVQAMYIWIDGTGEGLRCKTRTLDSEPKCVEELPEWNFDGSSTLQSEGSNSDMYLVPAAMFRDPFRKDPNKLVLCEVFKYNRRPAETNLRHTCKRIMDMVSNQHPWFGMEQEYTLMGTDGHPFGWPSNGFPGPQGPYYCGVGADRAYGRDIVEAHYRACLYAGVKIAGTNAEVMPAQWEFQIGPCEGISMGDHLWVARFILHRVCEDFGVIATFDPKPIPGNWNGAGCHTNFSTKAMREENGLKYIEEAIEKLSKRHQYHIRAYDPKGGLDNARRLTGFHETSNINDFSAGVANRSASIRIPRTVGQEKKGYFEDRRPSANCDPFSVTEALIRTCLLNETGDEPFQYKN
UniProt Q53GQ0, sequence (Q53GQ0 whole entry, looked up): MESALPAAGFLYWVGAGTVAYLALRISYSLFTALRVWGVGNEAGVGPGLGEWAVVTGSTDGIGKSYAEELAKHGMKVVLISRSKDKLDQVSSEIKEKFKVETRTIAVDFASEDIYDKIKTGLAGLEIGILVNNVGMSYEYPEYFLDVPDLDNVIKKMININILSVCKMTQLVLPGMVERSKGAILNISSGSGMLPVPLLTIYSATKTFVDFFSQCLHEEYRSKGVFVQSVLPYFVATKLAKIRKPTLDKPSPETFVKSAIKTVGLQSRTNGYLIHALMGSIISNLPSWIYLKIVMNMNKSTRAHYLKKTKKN
UniProt P23327, sequence (P23327 whole entry, looked up): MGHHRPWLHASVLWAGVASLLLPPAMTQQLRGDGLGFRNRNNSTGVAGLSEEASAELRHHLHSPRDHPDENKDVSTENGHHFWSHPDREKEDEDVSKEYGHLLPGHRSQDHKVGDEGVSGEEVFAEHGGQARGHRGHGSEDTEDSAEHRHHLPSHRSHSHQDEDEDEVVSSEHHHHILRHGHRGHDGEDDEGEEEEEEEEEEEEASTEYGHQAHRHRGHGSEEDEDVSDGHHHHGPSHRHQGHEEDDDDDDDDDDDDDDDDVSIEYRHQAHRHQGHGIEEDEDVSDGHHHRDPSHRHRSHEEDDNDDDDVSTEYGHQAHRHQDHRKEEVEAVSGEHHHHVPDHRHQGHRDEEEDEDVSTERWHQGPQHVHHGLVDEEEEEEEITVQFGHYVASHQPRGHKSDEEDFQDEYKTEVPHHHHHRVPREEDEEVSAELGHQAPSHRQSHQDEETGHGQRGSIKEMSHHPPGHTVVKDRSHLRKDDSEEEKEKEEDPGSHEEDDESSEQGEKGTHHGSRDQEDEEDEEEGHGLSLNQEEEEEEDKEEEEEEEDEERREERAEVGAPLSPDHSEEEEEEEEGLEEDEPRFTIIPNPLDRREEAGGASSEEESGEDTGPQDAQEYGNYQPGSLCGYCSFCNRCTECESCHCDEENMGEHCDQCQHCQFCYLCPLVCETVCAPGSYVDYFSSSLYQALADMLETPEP
UniProt O15117, sequence (O15117 whole entry, looked up): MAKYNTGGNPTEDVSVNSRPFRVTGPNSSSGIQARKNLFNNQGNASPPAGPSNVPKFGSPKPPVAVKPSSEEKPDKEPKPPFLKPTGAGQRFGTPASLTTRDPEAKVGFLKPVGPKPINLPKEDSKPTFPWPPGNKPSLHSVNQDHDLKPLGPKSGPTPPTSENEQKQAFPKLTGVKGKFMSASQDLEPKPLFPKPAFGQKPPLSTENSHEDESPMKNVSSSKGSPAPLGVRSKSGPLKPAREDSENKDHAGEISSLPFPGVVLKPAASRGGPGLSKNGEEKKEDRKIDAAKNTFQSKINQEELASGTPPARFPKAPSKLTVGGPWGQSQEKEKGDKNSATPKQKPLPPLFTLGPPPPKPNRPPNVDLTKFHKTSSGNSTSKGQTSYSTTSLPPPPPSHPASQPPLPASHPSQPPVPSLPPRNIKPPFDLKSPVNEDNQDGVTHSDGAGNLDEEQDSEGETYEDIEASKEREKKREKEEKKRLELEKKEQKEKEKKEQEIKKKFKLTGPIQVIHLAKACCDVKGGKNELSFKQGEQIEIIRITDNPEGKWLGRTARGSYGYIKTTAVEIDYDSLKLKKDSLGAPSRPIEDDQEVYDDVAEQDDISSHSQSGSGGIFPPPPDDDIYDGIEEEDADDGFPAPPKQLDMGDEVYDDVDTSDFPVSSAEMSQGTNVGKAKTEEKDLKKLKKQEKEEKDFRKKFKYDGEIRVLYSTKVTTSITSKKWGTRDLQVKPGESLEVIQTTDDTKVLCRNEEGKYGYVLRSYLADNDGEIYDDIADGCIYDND
UniProt Q7Z4V5, sequence (Q7Z4V5 whole entry, looked up): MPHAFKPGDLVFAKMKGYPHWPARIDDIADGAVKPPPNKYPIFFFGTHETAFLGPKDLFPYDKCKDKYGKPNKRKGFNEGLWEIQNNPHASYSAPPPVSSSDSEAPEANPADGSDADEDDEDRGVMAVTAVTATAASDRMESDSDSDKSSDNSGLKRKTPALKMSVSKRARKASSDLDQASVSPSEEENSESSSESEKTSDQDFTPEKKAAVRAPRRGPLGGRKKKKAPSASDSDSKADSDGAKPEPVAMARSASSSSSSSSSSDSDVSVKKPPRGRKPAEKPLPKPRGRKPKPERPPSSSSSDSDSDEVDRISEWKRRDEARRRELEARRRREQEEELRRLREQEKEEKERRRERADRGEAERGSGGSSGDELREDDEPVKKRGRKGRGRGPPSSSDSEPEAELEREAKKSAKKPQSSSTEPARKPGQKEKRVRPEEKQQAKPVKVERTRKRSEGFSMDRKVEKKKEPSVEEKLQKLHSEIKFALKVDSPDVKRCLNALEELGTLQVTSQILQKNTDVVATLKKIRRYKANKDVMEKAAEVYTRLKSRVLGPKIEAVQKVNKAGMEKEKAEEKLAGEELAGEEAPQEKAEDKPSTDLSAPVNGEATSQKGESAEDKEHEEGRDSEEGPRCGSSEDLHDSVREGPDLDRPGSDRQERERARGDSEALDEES
UniProt Q00403, sequence (Q00403 whole entry, looked up): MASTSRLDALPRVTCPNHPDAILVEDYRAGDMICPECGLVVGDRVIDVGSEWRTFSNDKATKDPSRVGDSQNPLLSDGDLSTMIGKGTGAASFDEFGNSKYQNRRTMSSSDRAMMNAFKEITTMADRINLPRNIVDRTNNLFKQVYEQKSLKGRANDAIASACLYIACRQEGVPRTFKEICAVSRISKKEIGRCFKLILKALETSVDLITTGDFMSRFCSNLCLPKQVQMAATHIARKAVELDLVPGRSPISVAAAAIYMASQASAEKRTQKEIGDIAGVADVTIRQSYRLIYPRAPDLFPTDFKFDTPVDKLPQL
UniProt Q49A26, sequence (Q49A26 whole entry, looked up): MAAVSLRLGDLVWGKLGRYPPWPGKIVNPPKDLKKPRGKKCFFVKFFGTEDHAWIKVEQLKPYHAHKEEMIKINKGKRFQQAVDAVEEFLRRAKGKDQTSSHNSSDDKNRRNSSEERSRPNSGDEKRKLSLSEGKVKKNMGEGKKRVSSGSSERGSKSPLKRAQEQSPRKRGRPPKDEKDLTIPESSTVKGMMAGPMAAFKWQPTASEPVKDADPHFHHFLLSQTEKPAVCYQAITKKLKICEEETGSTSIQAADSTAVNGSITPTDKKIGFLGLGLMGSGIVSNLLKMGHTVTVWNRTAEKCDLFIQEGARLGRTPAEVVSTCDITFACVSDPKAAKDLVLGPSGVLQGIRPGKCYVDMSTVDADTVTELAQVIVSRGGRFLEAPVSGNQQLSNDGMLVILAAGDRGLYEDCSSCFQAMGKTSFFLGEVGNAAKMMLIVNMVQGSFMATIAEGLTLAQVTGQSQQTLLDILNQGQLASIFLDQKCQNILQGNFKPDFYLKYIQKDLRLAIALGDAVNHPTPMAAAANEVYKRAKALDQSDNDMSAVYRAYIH
UniProt P30711, sequence (P30711 whole entry, looked up): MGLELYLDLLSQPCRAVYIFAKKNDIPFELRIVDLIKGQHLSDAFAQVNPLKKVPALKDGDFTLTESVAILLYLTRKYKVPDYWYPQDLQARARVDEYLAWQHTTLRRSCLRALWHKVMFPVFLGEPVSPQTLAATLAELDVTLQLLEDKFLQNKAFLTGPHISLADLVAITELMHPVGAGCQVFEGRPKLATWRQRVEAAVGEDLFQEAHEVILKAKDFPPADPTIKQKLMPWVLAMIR
UniProt P05114, sequence (P05114 whole entry, looked up): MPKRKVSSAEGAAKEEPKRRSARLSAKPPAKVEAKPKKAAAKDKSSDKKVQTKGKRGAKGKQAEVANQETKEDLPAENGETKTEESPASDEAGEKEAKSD

Compound in the first assay: CN1C2=C(C3=C1C(=O)N(N=C3)CC4=CC(=CC=C4)N)SC(=C2)S(=O)C
Briefly: log2 fold change, soluble protein after heating vs DMSO (PISA); higher = thermal stabilisation; K562 cells, 10 uM, 30 min; active = over 0.2 and 3.5 SD of the protein, either way, in both replicates (recomputed). Put shortly:
(§1)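 Aliquots of K562 cells (2×10^6 cells/mL) treated with 10 μM compound for 30 min were heated for 3 min over 48°C-58°C. After pooling and extraction in PBS with 0.5% NP-40 at 4°C, soluble protein from a 21,000xg, 90 min spin was quantified by TMTpro 16plex LC-MS/MS with channel sums equalised. Thermal stability is expressed against control samples, from duplicates, as a log2 fold change.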
On to FHOD1 (UniProt Q9Y613), for which the log2 fold change is 0.372.

For GLB1 (UniProt P16278), the log2 fold change was 0.037.

For HDGFL2 (UniProt Q7Z4V5), the log2 fold change was 0.006.

As to FYB1 isoform 3 (UniProt O15117), the log2 fold change was -0.068.

For GSTT1 (UniProt P30711), the log2 fold change is -0.058.

HEXA (UniProt P06865): the log2 fold change is -0.02.

Take GLUL (UniProt P15104): the log2 fold change was -0.032.

Take HS1BP3 (UniProt Q53T59): the log2 fold change was -0.041.

For ICMT (UniProt O60725), the log2 fold change is -0.051.

Consider HNRNPH2 (UniProt P55795), for which the log2 fold change is 0.087.

For GGA2 (UniProt Q9UJY4), the log2 fold change was -0.02.

With GBA2 (UniProt Q9HCG7), the log2 fold change was -0.085.

For the target HK2 (UniProt P52789), the log2 fold change was -0.028.

Take GMEB2 (UniProt Q9UKD1): the log2 fold change is -0.03.

Regarding IFRD1 (UniProt O00458), the log2 fold change was -0.097.

Turning to GAK (UniProt O14976), the log2 fold change is -0.038.

Take HDAC7 isoform 5 (UniProt Q8WUI4): the log2 fold change was -0.053.

Take HNRNPUL1 (UniProt Q9BUJ2): the log2 fold change was 0.099.

Turning to HSD17B12 (UniProt Q53GQ0), the log2 fold change was -0.039.

In the case of GBF1 (UniProt Q92538), the log2 fold change is 0.081.

Regarding GOLGB1 isoform 2 (UniProt Q14789), the log2 fold change was 0.148.

For GLRX3 (UniProt O76003), the log2 fold change is -0.03.

Consider HMGN1 (UniProt P05114), for which the log2 fold change is 0.039.

With FKBP3 (UniProt Q00688), the log2 fold change was -0.065.

Turning to GDE1 (UniProt Q9NZC3), the log2 fold change was -0.016.

As to HRC (UniProt P23327), the log2 fold change was -0.107.

HEXB (UniProt P07686): the log2 fold change was -0.047.

As for GYS1 (UniProt P13807), the log2 fold change is 0.364.

FDXR isoform 7 (UniProt P22570): the log2 fold change is -0.097.

On to GTF2B (UniProt Q00403), for which the log2 fold change was -0.002.

Consider GLYR1 (UniProt Q49A26), for which the log2 fold change is -0.019.

Take GPKOW (UniProt Q92917): the log2 fold change is 0.022.

Consider IFITM3 (UniProt Q01628), for which the log2 fold change was -0.015.

As for GALC (UniProt P54803), the log2 fold change was -0.011.

Compound in another assay: CN1CCC(CNc2ccc3ncc(-c4cccc(OC(F)(F)F)c4)n3n2)CC1
The assay is described as above. In short, it runs like this: as §1
For FHOD1 (UniProt Q9Y613), the log2 fold change is -0.022.

Consider GLB1 (UniProt P16278), for which the log2 fold change was -0.751 (active).

HDGFL2 (UniProt Q7Z4V5): the log2 fold change was -0.033.

In the case of FYB1 isoform 3 (UniProt O15117), the log2 fold change is -0.246.

For GSTT1 (UniProt P30711), the log2 fold change is -0.002.

On to HEXA (UniProt P06865), for which the log2 fold change was -0.63 (active).

Turning to GLUL (UniProt P15104), the log2 fold change is 0.017.

Consider HNRNPH2 (UniProt P55795), for which the log2 fold change is -0.06.

Consider HK2 (UniProt P52789), for which the log2 fold change was -0.038.

As to GMEB2 (UniProt Q9UKD1), the log2 fold change is -0.075.

Take IFRD1 (UniProt O00458): the log2 fold change was 0.297.

For GAK (UniProt O14976), the log2 fold change was 0.95.

HDAC7 isoform 5 (UniProt Q8WUI4): the log2 fold change is -0.123.

Turning to HNRNPUL1 (UniProt Q9BUJ2), the log2 fold change was 0.031.

Consider HSD17B12 (UniProt Q53GQ0), for which the log2 fold change was 0.037.

On to GBF1 (UniProt Q92538), for which the log2 fold change was -0.212.

As for HSPA8 (UniProt E9PN89), the log2 fold change was -0.154.

As for GOLGB1 isoform 2 (UniProt Q14789), the log2 fold change is -0.009.

Take GLRX3 (UniProt O76003): the log2 fold change was -0.03.

On to HMGN1 (UniProt P05114), for which the log2 fold change was 0.101.

In the case of FKBP3 (UniProt Q00688), the log2 fold change was 0.015.

Regarding HRC (UniProt P23327), the log2 fold change was -0.013.

On to HEXB (UniProt P07686), for which the log2 fold change was -0.563 (active).

Regarding GYS1 (UniProt P13807), the log2 fold change was 0.123.

Turning to FDXR isoform 7 (UniProt P22570), the log2 fold change is -0.387 (active).

On to GTF2B (UniProt Q00403), for which the log2 fold change is -0.193.

Take GLYR1 (UniProt Q49A26): the log2 fold change is 0.041.

In the case of GPKOW (UniProt Q92917), the log2 fold change is -0.248.

GALC (UniProt P54803): the log2 fold change was -0.403 (active).

Compound in a further assay: CN1CCN(CCOc2cc(OC3CCOCC3)c3c(Nc4c(Cl)ccc5c4OCO5)ncnc3c2)CC1 [saracatinib]
Described as above. Put shortly:
as §1
Consider FHOD1 (UniProt Q9Y613), for which the log2 fold change is -0.143.

Consider GLB1 (UniProt P16278), for which the log2 fold change is -0.011.

As for HDGFL2 (UniProt Q7Z4V5), the log2 fold change is 0.01.

As for FYB1 isoform 3 (UniProt O15117), the log2 fold change was 0.007.

Turning to GSTT1 (UniProt P30711), the log2 fold change was -0.011.

Consider HEXA (UniProt P06865), for which the log2 fold change is 0.031.

Consider GLUL (UniProt P15104), for which the log2 fold change was 0.012.

Turning to HS1BP3 (UniProt Q53T59), the log2 fold change was 0.107.

For the target ICMT (UniProt O60725), the log2 fold change is -0.105.

Regarding HNRNPH2 (UniProt P55795), the log2 fold change is -0.065.

With GGA2 (UniProt Q9UJY4), the log2 fold change is -0.054.

For the target GBA2 (UniProt Q9HCG7), the log2 fold change was -0.046.

Turning to HK2 (UniProt P52789), the log2 fold change is 0.008.

GMEB2 (UniProt Q9UKD1): the log2 fold change was 0.018.

On to IFRD1 (UniProt O00458), for which the log2 fold change was 0.026.

GAK (UniProt O14976): the log2 fold change was 1.06.

Regarding HDAC7 isoform 5 (UniProt Q8WUI4), the log2 fold change was -0.04.

For the target HNRNPUL1 (UniProt Q9BUJ2), the log2 fold change was -0.016.

HSD17B12 (UniProt Q53GQ0): the log2 fold change is -0.037.

Regarding GBF1 (UniProt Q92538), the log2 fold change was -0.055.

For the target GOLGB1 isoform 2 (UniProt Q14789), the log2 fold change was -0.056.

In the case of GLRX3 (UniProt O76003), the log2 fold change is -0.017.

Take HMGN1 (UniProt P05114): the log2 fold change is 0.024.

For the target FKBP3 (UniProt Q00688), the log2 fold change is -0.006.

Regarding GDE1 (UniProt Q9NZC3), the log2 fold change was 0.029.

As for HRC (UniProt P23327), the log2 fold change was 0.063.

For the target HEXB (UniProt P07686), the log2 fold change is 0.

With GYS1 (UniProt P13807), the log2 fold change is -0.255.

Take FDXR isoform 7 (UniProt P22570): the log2 fold change was -0.027.

For GTF2B (UniProt Q00403), the log2 fold change is -0.155.

With GLYR1 (UniProt Q49A26), the log2 fold change was 0.007.

For the target GPKOW (UniProt Q92917), the log2 fold change was -0.03.

Turning to IFITM3 (UniProt Q01628), the log2 fold change was -0.022.

In the case of GALC (UniProt P54803), the log2 fold change is 0.033.
